Reference: PubChem BioAssay (NCI)
This is part of a sample that, as a whole, favours compounds with a hit. Of some 83,000 tested, about 20% had one in any assay.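 Note: values are percent growth. 100 is the growth of untreated cells, values between 100 and 0 indicate rising inhibition; between -100 and 0 indicates cell death.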 Active and inactive are the calls of the source. Rule for the calls: active = growth percent below 10; inactive = the rest.

tested on: KM12 colon; assay: NCI-60 one-dose screen, 48 h (100 = growth as untreated, 0 = no growth, -100 = all killed); conditions: 10 µM unless noted

Compound	growth
CC(C)c1ccc(/C=N/N=C(N)N)cc1	27.7% (inactive)
C=C(C)[C@@H]1CC[C@]2(C(N)=O)CC[C@]3(C)[C@H](CC[C@@H]4[C@@]5(C)CC[C@H](O)C(C)(C)[C@@H]5CC[C@]43C)[C@@H]12	-63.5% [100 µM] (active)
CC1(C)CC[C@]2(C(=O)O)CC[C@]3(C)C(=CC[C@@H]4[C@@]5(C)C/C(=C/c6cccnc6)[C@H](O)C(C)(C)[C@@H]5CC[C@]43C)[C@@H]2C1	-38.1% [100 µM] (active)
C#CCNC(=O)CC[C@]1(C)[C@H]2CC[C@@H]3[C@@H]([C@@](C)(O)CCC=C(C)C)CC[C@@]3(C)[C@]2(C)CC[C@H]1C(=C)C	36% [100 µM] (inactive)
CCOC(=O)c1nn(C2CCCCO2)c2ccc(NC(=O)CSc3nc4ccccc4c(=O)[nH]3)cc12 (configuration not stated)	102% (inactive)
O=C(Nc1ccc(Oc2ccc(F)cc2)c(Cl)c1)c1cccnn1	79.2% (inactive)
CC(=O)n1cc(C=O)c2ccccc21	94% (inactive)
